Data reported in PubChem BioAssay AID1159580 (chemical genetic matrix, 2015).
Out of some 5,500 compounds screened, about 2,000 (36%) were called active. Roughly 18% stayed inconclusive and do not appear here. No stated cut-off is given here; in the data, active means normalized growth mostly below about 0.91 (no sharp cut-off); inconclusive means no clear call, values can overlap the other calls; inactive means mostly above about 0.92. The list shows a part of the results.

Assay: chemical genetic growth profiling, strain panel (AID 1159580);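 further: tested at 20 µM; growth read once vehicle control cultures reached saturation at 30 °C; 1 = growth at the plate median or of vehicle wells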
Details: growth OD

Measured: normalized growth

N[C@@H](Cc1ccc(O)c(O)c1)C(=O)O
inactive: S. cerevisiae deletion strains, locus YJR075W, strain HOC1, stronger effect = lower value 1 | S. cerevisiae deletion strains, locus YKL009W, strain mrt4, stronger effect = lower value 0.961 | S. cerevisiae deletion strains, locus YKL068W, stronger effect = lower value 0.979 | S. cerevisiae deletion strains, locus YKL085W, strain MDH1 (second series), stronger effect = lower value 1 | S. cerevisiae deletion strains, locus YKL085W, strain MDH1, stronger effect = lower value 1 | S. cerevisiae deletion strains, locus YKL160W, strain elf1, stronger effect = lower value 1.01 | S. cerevisiae deletion strains, locus YKL190W, strain CNB1, stronger effect = lower value 0.964 | S. cerevisiae deletion strains, locus YKR001C, strain vps1, stronger effect = lower value 1 | S. cerevisiae deletion strains, locus YKR026C, strain gcn3, stronger effect = lower value 0.989 | S. cerevisiae deletion strains, locus YKR091W, strain srl3, stronger effect = lower value 0.998 | S. cerevisiae deletion strains, locus YLL001W, strain dnm1, stronger effect = lower value 0.983 | S. cerevisiae deletion strains, locus YLL026W, stronger effect = lower value 0.995 | S. cerevisiae deletion strains, locus YLL041C, strain sdh2, stronger effect = lower value 1 | S. cerevisiae deletion strains, locus YLR027C, strain aat2, stronger effect = lower value 1.01 | S. cerevisiae deletion strains, locus YLR039C, strain RIC1, stronger effect = lower value 0.91 | S. cerevisiae deletion strains, locus YLR058C, strain SHM2, stronger effect = lower value 0.996 | S. cerevisiae deletion strains, locus YLR102C, strain apc9, stronger effect = lower value 0.991 | S. cerevisiae deletion strains, locus YLR113W, strain HOG1, stronger effect = lower value 0.93 | S. cerevisiae deletion strains, locus YLR221C, strain rsa3, stronger effect = lower value 0.999 | S. cerevisiae deletion strains, locus YLR258W, strain gsy2, stronger effect = lower value 0.985 | S. cerevisiae deletion strains, locus YLR262C, strain YPT6 (second series), stronger effect = lower value 1.01 | S. cerevisiae deletion strains, locus YLR262C, strain YPT6, stronger effect = lower value 0.898 | S. cerevisiae deletion strains, locus YLR268W, strain sec22, stronger effect = lower value 1 | S. cerevisiae deletion strains, locus YLR320W, strain mms22, stronger effect = lower value 1.01 | S. cerevisiae deletion strains, locus YLR330W, strain CHS5, stronger effect = lower value 0.987 | S. cerevisiae deletion strains, locus YLR342W, strain FKS1 (second series), stronger effect = lower value 0.949 | S. cerevisiae deletion strains, locus YLR342W, strain FKS1, stronger effect = lower value 1.01 | S. cerevisiae deletion strains, locus YLR357W, strain rsc2, stronger effect = lower value 0.975 | S. cerevisiae deletion strains, locus YLR370C, strain arc18, stronger effect = lower value 1 | S. cerevisiae deletion strains, locus YLR371W, strain rom2, stronger effect = lower value 0.975 | S. cerevisiae deletion strains, locus YLR384C, strain iki3, stronger effect = lower value 1 | S. cerevisiae deletion strains, locus YLR418C, strain cdc73, stronger effect = lower value 1.04 | S. cerevisiae deletion strains, locus YML016C, strain PPZ1, stronger effect = lower value 0.991 | S. cerevisiae deletion strains, locus YML032C, strain rad52, stronger effect = lower value 0.991 | S. cerevisiae deletion strains, locus YML120C, strain ndi1, stronger effect = lower value 1 | S. cerevisiae deletion strains, locus YML124C, strain tub3, stronger effect = lower value 0.996 | S. cerevisiae deletion strains, locus YMR058W, strain fet3, stronger effect = lower value 0.993 | S. cerevisiae deletion strains, locus YMR078C, strain ctf18, stronger effect = lower value 0.995 | S. cerevisiae deletion strains, locus YMR125W, strain sto1, stronger effect = lower value 0.976 | S. cerevisiae deletion strains, locus YMR129W, stronger effect = lower value 0.986 | S. cerevisiae deletion strains, locus YMR205C, strain PFK2, stronger effect = lower value 0.982 | S. cerevisiae deletion strains, locus YMR223W, strain ubp8, stronger effect = lower value 1.01 | S. cerevisiae deletion strains, locus YMR231W, strain pep5, stronger effect = lower value 0.992 | S. cerevisiae deletion strains, locus YMR263W, strain SAP30, stronger effect = lower value 0.982 | S. cerevisiae deletion strains, locus YMR307W, strain GAS1, stronger effect = lower value 0.921 | S. cerevisiae deletion strains, locus YNL067W, strain RPL9B, stronger effect = lower value 0.982 | S. cerevisiae deletion strains, locus YNL071W, strain lat1, stronger effect = lower value 1.02 | S. cerevisiae deletion strains, locus YNL128W, strain TEP1, stronger effect = lower value 0.954 | S. cerevisiae deletion strains, locus YNL153C, strain GIM3, stronger effect = lower value 0.991 | S. cerevisiae deletion strains, locus YNL183C, strain NPR1, stronger effect = lower value 0.923 | S. cerevisiae deletion strains, locus YNL209W, strain ssb2, stronger effect = lower value 1.01 | S. cerevisiae deletion strains, locus YNL233W, strain BNI4, stronger effect = lower value 1 | S. cerevisiae deletion strains, locus YNL248C, strain rpa49, stronger effect = lower value 0.99 | S. cerevisiae deletion strains, locus YNL250W, strain rad50, stronger effect = lower value 0.98 | S. cerevisiae deletion strains, locus YNL271C, strain bni1, stronger effect = lower value 0.987 | S. cerevisiae deletion strains, locus YNL298W, strain CLA4, stronger effect = lower value 0.995 | S. cerevisiae deletion strains, locus YNL307C, strain MCK1, stronger effect = lower value 1 | S. cerevisiae deletion strains, locus YNL322C, strain KRE1 (second series), stronger effect = lower value 0.99 | S. cerevisiae deletion strains, locus YNL322C, strain KRE1, stronger effect = lower value 0.989 | S. cerevisiae deletion strains, locus YNR049C, strain mso1, stronger effect = lower value 1 | S. cerevisiae deletion strains, locus YNR052C, strain pop2, stronger effect = lower value 1 | S. cerevisiae deletion strains, locus YOL006C, strain TOP1, stronger effect = lower value 0.753 | S. cerevisiae deletion strains, locus YOL012C, strain htz1 0.813 | S. cerevisiae deletion strains, locus YOL147C, strain pex11, stronger effect = lower value 1 | S. cerevisiae deletion strains, locus YOR001W, strain rrp6, stronger effect = lower value 0.996 | S. cerevisiae deletion strains, locus YOR061W, strain CKA2, stronger effect = lower value 0.992 | S. cerevisiae deletion strains, locus YOR069W, strain VPS5, stronger effect = lower value 1 | S. cerevisiae deletion strains, locus YOR070C, strain gyp1, stronger effect = lower value 0.998 | S. cerevisiae deletion strains, locus YOR080W, strain dia2, stronger effect = lower value 0.993 | S. cerevisiae deletion strains, locus YOR083W, strain WHI5, stronger effect = lower value 1.01 | S. cerevisiae deletion strains, locus YOR106W, strain vam3, stronger effect = lower value 0.996 | S. cerevisiae deletion strains, locus YOR136W, strain idh2, stronger effect = lower value 1 | S. cerevisiae deletion strains, locus YOR144C, strain elg1, stronger effect = lower value 0.996 | S. cerevisiae deletion strains, locus YOR184W, strain ser1, stronger effect = lower value 0.982 | S. cerevisiae deletion strains, locus YOR231W, strain MKK1, stronger effect = lower value 0.942 | S. cerevisiae deletion strains, locus YOR265W, strain rbl2, stronger effect = lower value 0.998 | S. cerevisiae deletion strains, locus YOR270C, strain vph1, stronger effect = lower value 1.02 | S. cerevisiae deletion strains, locus YOR290C, strain snf2, stronger effect = lower value 0.933 | S. cerevisiae deletion strains, locus YOR316C, strain cot1, stronger effect = lower value 0.995 | S. cerevisiae deletion strains, locus YPL051W, strain arl3, stronger effect = lower value 0.994 | S. cerevisiae deletion strains, locus YPL055C, strain LGE1, stronger effect = lower value 0.92 | S. cerevisiae deletion strains, locus YPL078C, strain atp4, stronger effect = lower value 1.01 | S. cerevisiae deletion strains, locus YPL106C, strain sse1, stronger effect = lower value 0.96 | S. cerevisiae deletion strains, locus YPL240C, strain hsp82, stronger effect = lower value 0.995 | S. cerevisiae deletion strains, locus YPL241C, strain CIN2, stronger effect = lower value 0.987 | S. cerevisiae deletion strains, locus YPL256C, strain CLN2, stronger effect = lower value 0.929 | S. cerevisiae deletion strains, locus YPR119W, strain clb2, stronger effect = lower value 1 | S. cerevisiae deletion strains, locus YPR141C, strain kar3, stronger effect = lower value 0.98 | S. cerevisiae deletion strains, locus YPR163C, strain tif3, stronger effect = lower value 1.01 | S. cerevisiae deletion strains, locus YPR167C, strain met16, stronger effect = lower value 1.01 | S. cerevisiae deletion strains, strain wtn01, stronger effect = lower value 1.01 | S. cerevisiae strains, strain wild type, stronger effect = lower value 0.955
